High-throughput results: PubChem, several laboratories
sEH activator = soluble epoxide hydrolase activators, primary screen, biochemical, human sEH. Bifunctional epoxide hydrolase 2 (Homo sapiens), P34913. purified human sEH enzymatic activity, activator screen. activation, % at 2 µM. hit rate 0.04% among 91,000; in the data active means activation above about 37%
Cav32 inh = Cav3.2 calcium influx blockers – cell-based, Fluo-4 calcium fluorescence, FDSS, MLSMR library, primary screen; Cav3.2-expressing cells; hits give low values; B-score at 10 µM; hit rate 4% among 100,000; Voltage-dependent T-type calcium channel subunit alpha-1H (Homo sapiens), O95180;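 active means single-dose well whose peak fluorescence ratio is a statistical outlier from its plate by either plate-standardised score or position-corrected B-score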
Target sequence (O95180 whole entry, looked up): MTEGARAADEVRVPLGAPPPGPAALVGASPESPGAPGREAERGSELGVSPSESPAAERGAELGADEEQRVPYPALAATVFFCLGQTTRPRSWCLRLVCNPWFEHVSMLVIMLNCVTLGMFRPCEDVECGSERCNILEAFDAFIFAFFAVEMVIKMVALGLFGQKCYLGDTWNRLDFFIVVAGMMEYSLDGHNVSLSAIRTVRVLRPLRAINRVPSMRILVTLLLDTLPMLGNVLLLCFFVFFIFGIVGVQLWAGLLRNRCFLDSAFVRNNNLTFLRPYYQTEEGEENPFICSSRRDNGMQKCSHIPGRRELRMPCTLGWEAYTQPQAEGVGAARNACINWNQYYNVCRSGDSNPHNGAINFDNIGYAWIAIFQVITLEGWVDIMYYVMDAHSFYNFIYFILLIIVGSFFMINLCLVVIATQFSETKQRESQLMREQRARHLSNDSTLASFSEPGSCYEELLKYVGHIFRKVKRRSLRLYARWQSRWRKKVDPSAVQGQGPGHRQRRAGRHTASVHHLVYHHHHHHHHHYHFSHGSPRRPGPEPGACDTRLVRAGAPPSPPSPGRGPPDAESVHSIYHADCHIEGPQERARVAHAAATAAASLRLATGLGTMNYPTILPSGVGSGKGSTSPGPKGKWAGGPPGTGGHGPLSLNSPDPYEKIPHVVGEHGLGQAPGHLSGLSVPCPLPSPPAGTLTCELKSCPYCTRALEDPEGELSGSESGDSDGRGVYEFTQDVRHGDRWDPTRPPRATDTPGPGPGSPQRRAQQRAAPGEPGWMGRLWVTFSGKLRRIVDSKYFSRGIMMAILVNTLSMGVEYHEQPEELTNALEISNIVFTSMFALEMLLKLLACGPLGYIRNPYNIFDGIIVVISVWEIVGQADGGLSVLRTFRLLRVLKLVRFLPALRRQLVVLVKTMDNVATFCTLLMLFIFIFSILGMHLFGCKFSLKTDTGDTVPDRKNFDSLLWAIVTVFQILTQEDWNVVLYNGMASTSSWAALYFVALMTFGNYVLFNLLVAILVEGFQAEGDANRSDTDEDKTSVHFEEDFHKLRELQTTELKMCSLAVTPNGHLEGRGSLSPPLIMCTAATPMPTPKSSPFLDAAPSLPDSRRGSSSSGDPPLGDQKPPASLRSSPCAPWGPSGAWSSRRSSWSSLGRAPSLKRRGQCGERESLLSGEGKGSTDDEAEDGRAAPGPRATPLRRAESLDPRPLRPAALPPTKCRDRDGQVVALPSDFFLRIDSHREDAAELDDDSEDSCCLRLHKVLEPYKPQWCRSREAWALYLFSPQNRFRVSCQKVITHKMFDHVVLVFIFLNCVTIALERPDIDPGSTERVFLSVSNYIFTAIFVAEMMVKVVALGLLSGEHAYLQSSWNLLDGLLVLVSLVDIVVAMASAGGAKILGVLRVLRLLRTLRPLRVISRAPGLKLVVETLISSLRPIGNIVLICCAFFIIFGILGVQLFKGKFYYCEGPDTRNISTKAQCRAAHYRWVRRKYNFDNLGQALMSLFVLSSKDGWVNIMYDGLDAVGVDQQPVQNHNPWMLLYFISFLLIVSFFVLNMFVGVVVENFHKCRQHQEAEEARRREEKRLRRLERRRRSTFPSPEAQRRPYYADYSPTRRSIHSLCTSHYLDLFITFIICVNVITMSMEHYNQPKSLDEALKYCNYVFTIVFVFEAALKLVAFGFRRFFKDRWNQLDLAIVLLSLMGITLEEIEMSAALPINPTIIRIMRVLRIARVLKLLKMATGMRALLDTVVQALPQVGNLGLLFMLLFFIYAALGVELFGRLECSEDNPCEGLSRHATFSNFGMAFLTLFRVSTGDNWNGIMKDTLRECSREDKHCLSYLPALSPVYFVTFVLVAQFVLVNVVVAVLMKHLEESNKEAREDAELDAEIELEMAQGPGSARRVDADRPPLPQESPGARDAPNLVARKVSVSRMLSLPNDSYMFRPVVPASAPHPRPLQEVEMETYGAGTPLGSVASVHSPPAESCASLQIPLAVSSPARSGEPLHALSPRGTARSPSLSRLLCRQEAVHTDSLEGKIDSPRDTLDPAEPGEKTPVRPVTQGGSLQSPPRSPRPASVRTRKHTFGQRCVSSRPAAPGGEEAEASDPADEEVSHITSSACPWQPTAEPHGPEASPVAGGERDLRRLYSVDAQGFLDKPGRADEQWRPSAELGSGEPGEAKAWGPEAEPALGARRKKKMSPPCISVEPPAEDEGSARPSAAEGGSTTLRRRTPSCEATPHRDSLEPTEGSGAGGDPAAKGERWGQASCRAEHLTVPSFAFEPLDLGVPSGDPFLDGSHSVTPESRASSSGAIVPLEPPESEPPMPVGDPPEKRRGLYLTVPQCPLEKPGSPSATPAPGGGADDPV
PostGolgi yeast = phenotypic screen on post-Golgi transport, primary screen; post-Golgi transport phenotypic cell assay; inhibition, % at 10 µM; hit rate 0.9% among 98,000;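 further: yeast cells grown in 1536-well plates; yeast grown about 18 h at 30C before absorbance read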
PostGolgi ctrl = growth inhibition of yeast control strain, primary screen, counter-screen for post-Golgi transport modulator project; inhibition, % at 10 µM; efflux-deficient yeast background strain, growth absorbance A615, 16 h; AID 738, 2007; hit rate 5% among 98,000
sEH inh = soluble epoxide hydrolase inhibitors, primary screen, biochemical, human sEH | Bifunctional epoxide hydrolase 2 (Homo sapiens), P34913 | recombinant human sEH enzymatic activity assay | inhibition, % at 2 µM | hit rate 0.34% among 91,000; in the data active means inhibition above about 80%
* marks the source's active call; other numbers are inactive results; / = no result shown. In the library only some 7.8% were active in any assay of this set; here they are far more common. Unless noted, no stated cut-off is given here; in the data, active means inhibition above about 30%; inactive means the rest.

SMILES	sEH activator	Cav32 inh	PostGolgi yeast	PostGolgi ctrl	sEH inh
Cc1ccc(-c2ccc(/C=N/N3C(=O)C4C5C=CC(C6CC56)C4C3=O)o2)c([N+](=O)[O-])c1 (stereo not given)	-26.6	-5.11*	-7.6	7.0	26.2
CCCCC1(Cc2cccc([N+](=O)[O-])c2)C(=O)N(c2ccccc2)N(c2ccccc2)C1=O	1.6	-2.26	1.9	21.1	-1.4
CC(C)(C)OC(=O)N1CCN(C(=O)OCC2c3ccccc3-c3ccccc32)CC1C(=O)O (stereo not given)	/	1.3	/	/	/
O=C(CC(NS(=O)(=O)c1ccc(Cl)cc1)c1ccco1)N1CCc2ccccc21 (stereo not given)	9.0	-4.29*	2.6	19.2	-12.1
COc1ccc(C2Nc3ccccc3C(=O)N2Cc2ccco2)cc1COc1ccc(F)cc1 (stereo not given)	-1.5	-7.03*	/	/	2.6
COc1cccc(-c2csc(N3CCN(C(=S)Nc4cccc(Cl)c4)CC3)n2)c1	23.8	-0.879	-5.6	2.2	-20.1
Brc1ccc(-c2cnc(-c3cccs3)o2)cc1	24.0	0.193	3.1	18.9	-24.9
CC(=O)c1cccc(NC(=O)c2nccnc2C(=O)O)c1	-0.2	-0.592	-0.8	17.2	-2.7
CC(=O)c1nn(-c2cccc(Br)c2)cc1C(=O)c1ccc(Br)cc1	2.5	-0.397	-1.9	7.0	-0.6
Cn1c2c(c(=O)n(C)c1=O)C(NS(=O)(=O)c1ccc(Cl)cc1)(C(F)(F)F)C(=O)N2 (stereo not given)	-5.9	0.731	7.8	4.2	5.8
Cc1ccc(C)c(Cn2c(C(=O)OC(C)C)cc3c2ccn3C)c1	12.1	-3.37	-6.3	13.9	-10.3
CCC(c1nnnn1Cc1ccccc1)N(Cc1ccco1)Cc1cc2cc(OC)ccc2[nH]c1=O (stereo not given)	-37.6	-2.81	-0.2	40.6*	36.7
COc1ccc(CN2CCCC2C(=O)Nc2ccc(OC)c(OC)c2)cc1OC (stereo not given)	/	0.409	3.1	-2.0	/
O=S1(=O)[C@H]2C[C@@H]3C=C[C@]2(CN1Cc1ccc(C(F)(F)F)cc1)O3	/	0.943	/	/	/
CCOC(=O)CNc1nnc(SCC(=O)OCC)[nH]c1=O	7.8	-0.308	-1.6	0.0	-8.2
CC1CC(C)(C)N(C(=O)CN2C(=O)c3ccccc3C2=O)c2ccccc21 (stereo not given)	8.9	4.5*	/	/	-10.9
COc1ccc(Cc2nnc(SCc3c(C)noc3C)n2C2CCCCC2)cc1OC	/	-0.0481	-3.3	2.4	/
Cn1c(SCC(=O)c2ccc3c(c2)OCCO3)nnc1C1CC1	-2.1	0.000137	/	/	1.4
Cc1ccccc1NC(=O)c1sc2nc3c(c(-c4ccco4)c2c1N)CCC3	6.8	-3.32	0.2	7.4	-3.8
COc1cc(NC(=O)CN2CCN(S(=O)(=O)c3ccc(C(C)C)cc3)CC2)cc(OC)c1	-6.6	-4.21*	-3.1	20.5	9.0
CCCOc1ccc2ccccc2c1/C=N/n1c(C)nnc1-n1nc(C)cc1C	-1.6	-3.31*	-3.2	23.0	1.9
Cc1ccc(/C(O)=C2/C(=O)C(=O)N(CCN3CCOCC3)C2c2cccs2)cc1 (stereo not given)	4.3	/	-4.0	24.6	-4.3
CCOc1ccc(N(CC(=O)NC2CCCC2)C(=O)CSc2nnc(COc3ccccc3)o2)cc1	-11.0	-5.37*	-0.3	13.8	9.2
CCN(CC)S(=O)(=O)c1ccc(NC(=O)CN(c2cccc(C)c2)S(C)(=O)=O)cc1	-20.8	-4.45*	/	/	20.8
COc1ccc(S(=O)(=O)Nc2cc(C)nn2-c2ccccc2)cc1	-7.6	-0.489	-4.4	8.5	8.4
SMILES	sEH activator	Cav32 inh	PostGolgi yeast	PostGolgi ctrl	sEH inh
O=C1OCC2=C1C(c1ccc(F)cc1)Sc1ccccc1N2 (stereo not given)	-2.0	-3	93.6*	-7.2	3.1
CCN(CC)Cc1nc2c(c(=O)[nH]1)C1(CCCC1)Cc1ccccc1-2	-6.4	-6.72*	-1.8	15.2	6.8
CCCC(=O)Nn1cnc2c(c1=O)C1(CCCCC1)Cc1ccccc1-2	-99.0	-1.46	-1.5	34.8*	99.0*
Cc1nn(Cc2ccccc2)c(Cl)c1C(=O)OCc1nnc(-c2ccccc2)o1	-12.0	-4.98*	0.0	24.0	10.8
Cc1ccccc1C(=O)Oc1cccc(Nc2ncnc3ccccc23)c1	7.7	-4.84*	/	/	-9.9
O=C(COC(=O)c1cccc(S(=O)(=O)N2CCOCC2)c1)Nc1ncc(C(F)(F)F)cc1Cl	-15.7	0.534	3.6	-8.4	17.7
CCCS(=O)(=O)c1cn2cccc(N)c2c1S(=O)(=O)CCC	/	0.161	-0.6	31.3*	/
Cc1ccc(N(C)C(=O)N2CCN(S(=O)(=O)c3c(C)cc(C)cc3C)CC2)cc1	-3.0	-6.01*	-5.6	24.2	5.1
COc1cc(C(=O)NS(=O)(=O)c2ccccc2C)ccc1Cc1cn(C)c2ccc(NC(=O)OC3CCCC3)cc12	/	-5.9*	/	/	/
CCOC(=O)N1CCN(C(=O)Cn2ccc3c(OC)cccc3c2=O)CC1	/	0.51	/	/	/
CC1CCCCN1C(=O)CN1C(=O)CN(C)C(=O)c2ccccc21 (stereo not given)	-1.4	0.00797	-4.2	-9.0	1.5
COc1cc(-c2nc3cnccn3c2Nc2ccc(C)cc2)ccc1O	-2.5	-0.444	-7.5	34.2*	4.4
